Bioassay records: PubChem, several laboratories
CYP2C19 act: activators of human cytochrome P450 2C19; P33261; recombinant CYP2C19, luciferin-H EGE luminescence; stronger effect = higher value; 0 = fully inhibited enzyme, 1 = untreated enzyme; activation factor at 5 µM; 96,000 tested, under 10 active; AID 1025;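 active means activation factor of at least 2 at 5 µM in the primary screen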;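 further: 0 = wells with 2.5 mM tranylcypromine and 1 = vehicle-only wells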
CYP2C9 inhib: blocks human cytochrome P450 2C9; 20% of 96,000 active; inhibition, % at 5 µM; AID 777; P11712; CYP2C9 Supersomes, luciferin-H conversion, luminescence;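 active means blocking of liver enzyme CYP2C9 beyond about 50% at 5 µM, limit read from the data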
Target sequence (P11712 whole entry, looked up): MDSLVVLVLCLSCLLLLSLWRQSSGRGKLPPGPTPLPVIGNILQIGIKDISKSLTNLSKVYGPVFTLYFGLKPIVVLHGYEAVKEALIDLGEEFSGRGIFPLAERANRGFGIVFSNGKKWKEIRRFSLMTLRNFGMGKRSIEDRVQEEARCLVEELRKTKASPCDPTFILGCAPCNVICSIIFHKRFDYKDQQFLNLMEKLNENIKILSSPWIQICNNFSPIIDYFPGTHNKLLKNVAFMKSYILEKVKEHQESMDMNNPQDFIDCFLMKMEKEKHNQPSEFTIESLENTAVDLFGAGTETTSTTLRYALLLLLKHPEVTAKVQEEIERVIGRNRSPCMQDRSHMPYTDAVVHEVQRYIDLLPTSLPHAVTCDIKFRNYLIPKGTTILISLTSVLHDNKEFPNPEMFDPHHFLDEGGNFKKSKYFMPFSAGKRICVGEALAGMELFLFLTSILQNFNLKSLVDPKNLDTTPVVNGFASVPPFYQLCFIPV
CYP2C9 act: activators of human CYP2C9 | P11712 | activation factor at 5 µM | recombinant CYP2C9, luciferin-H conversion, luminescence; stronger effect = higher value; factor 1 = untreated enzyme, 0 = blocked | 1.4% of 96,000 active;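 active means activation factor of 2 or more for CYP2C9 at a 5 µM dose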;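 further: 0 = sulfaphenazole-blocked wells and 1 = vehicle-only wells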
CYP2C19 inh: blocks human cytochrome P450 2C19. P33261. CYP2C19 Supersomes, luciferin-H EGE luminescence, 30 min. inhibition, % at 5 µM. 21% of 96,000 active. AID 778;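 active means CYP2C19 inhibition above a set limit at 5 µM in the primary screen, cut at about 50% in these data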;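 further: plate controls were negative control wells for no effect and 2.5 mM tranylcypromine positive control for full effect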
Cav32 inh: blocks human Cav3.2 T-type calcium channel | 4% of 100,000 active | Cav3.2-expressing cells, Fluo-4 calcium fluorescence FDSS; stronger effect = lower value | AID 449739 | B-score at 10 µM;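 active means single-dose well whose peak fluorescence ratio is a statistical outlier from its plate by either plate-standardised score or position-corrected B-score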
* hit, by the source's call; / = no result given. Compounds with a hit are over-represented: about 27% of the library has one in this group of screens.

SMILES	CYP2C19 act	CYP2C9 inhib	CYP2C9 act	CYP2C19 inh	Cav32 inh
Cc1nc(=O)c(-c2ccccc2)c(C)n1-c1ccc(O)cc1	0.5	-2	1	54*	0.018
C[C@H](NC(=O)c1nc[nH]c1C(=O)N[C@@H](CCCCNC(=O)OC(C)(C)C)C(=O)OC(C)(C)C)c1ccccc1	/	/	/	/	-2.2
COc1ccc(N2CCN(C(=O)CSc3ccccc3N)CC2)cc1	0.4	69*	0.3	58*	-0.073
CC1=C(C(=O)OC(C)C)C(c2ccc(F)cc2)NC(=O)N1 (stereo unspecified)	0.2	30	0.7	85*	-0.65
CCOC(=O)C(CC)n1cnc2c(nnn2-c2ccc(C)cc2)c1=O (stereo unspecified)	0.8	50*	0.5	17	-0.61
Cn1c(=O)oc2cc(S(=O)(=O)N3CCCC(C(=O)NC4CCCc5ccccc54)C3)ccc21 (stereo unspecified)	0.9	60*	0.4	7	0.81
CN(c1ccccc1C(=O)N1CCN(c2ccccc2)CC1)S(C)(=O)=O	/	/	/	/	0.54
CN(CCCC(=O)NCc1ccco1)S(=O)(=O)c1ccccc1	0.6	36	0.6	39	-0.23
N#Cc1nc(-c2cccs2)oc1NCc1ccc2c(c1)OCO2	0.5	94*	0.1	54*	-5.6*
O=C(COc1ccc(Cl)cc1)Nc1ccccc1N1CCOCC1	0.7	-19	1.2	26	-0.73
COc1ccc(CC2NCCC3=CC(=O)CCC32)cc1O (stereo unspecified)	/	/	/	/	1.1
CCN(c1cccc(C)c1)c1nc2ccsc2c(=O)s1	0.3	87*	0.1	65*	-0.74
COC(=O)c1ccc(C(=O)Nc2cc(Cl)ccc2Cl)cc1NC(=O)c1ccc(N(C)C)cc1	1.1	4	1	-8	1.1
COc1ccc(/C=N/O)cc1COc1ccc(NC(C)=O)cc1	/	/	/	/	-0.39
CN(C)c1nc2sc3c(c2c(=O)n1C)CC(C)(C)OC3	0.9	5	1	6	-0.9
CCCN(C(=S)Nc1ccccc1)C1CCS(=O)(=O)C1 (stereo unspecified)	1	-2	1	2	0.27
O=C(Nc1ccc(-c2csc(Nc3ccc(Cl)cc3)n2)cc1)c1cccc(C(F)(F)F)c1	/	/	/	/	-0.0086
NC(=O)CC(NC(=O)Cc1cccc2ccccc12)c1ccc(NC2CCCCC2)c([N+](=O)[O-])c1 (stereo unspecified)	/	/	/	/	-0.42
O=C(Cn1c(=O)oc2cc(S(=O)(=O)N3CCCC3)ccc21)NCc1ccc(F)cc1	0.9	85*	0.1	5	0.42
Cc1ccc2nc(C)c(C)nc2c1N	0.2	14	0.9	77*	0.33
COc1cccc(-n2c(C)nnc2SCC(=O)Nc2ccccc2N2CCOCC2)c1	0.4	77*	0.2	63*	/
COc1ccc(-n2nc3c(c2NC(=O)c2cc(Br)ccc2Cl)CS(=O)C3)cc1 (stereo unspecified)	1.2	-10	1.1	-16	/
CCn1c(Cn2nnc(-c3ccccc3)n2)nnc1SCC(=O)Nc1ccc(C(C)=O)cc1	0.7	40	0.6	26	/
CN(C)/C=N/c1ncc(C(=O)c2ccc3ccccc3c2)s1	0.5	-128	2.3*	53*	-2.8
CCOC(=O)c1cnn(-c2sc(C(=O)OCC)c(C)c2C(=O)OCC)c1N	/	/	/	/	-3.3*
SMILES	CYP2C19 act	CYP2C9 inhib	CYP2C9 act	CYP2C19 inh	Cav32 inh
Cc1cc(C)n(-c2ccc(C(=O)Nc3ccc(S(=O)(=O)NCc4ccco4)cc3)cc2)n1	0.8	66*	0.3	24	0.1
CCn1c(C(=O)NC(C)c2ccc3c(c2)OCCO3)cc2sccc21 (stereo unspecified)	0.9	33	0.7	10	-5.1*
CN1/C(=C\C=Nc2ccccc2)C(C)(C)c2ccccc21	1	1	1	1	-0.83
Cc1nn(-c2ccccc2)c(C)c1/C=N/NC(=O)CSc1nc2ccccc2c(=O)n1-c1ccc(Br)cc1	0.7	51*	0.5	32	-0.41
COc1ccc(NC(=O)Nc2cccc(OC)c2)cc1	/	/	/	/	-0.11
CCn1c2ccccc2c2cc(NC(=O)C(C)Oc3ccccc3)ccc21 (stereo unspecified)	0.4	39	0.6	61*	-0.2
O=C(CSc1nnc2ccccn12)NCc1cccs1	0.8	7	0.9	16	0.76
CCOC(=O)c1ccc(N2C(=O)c3n[nH]c(C)c3C2c2ccc(OC)cc2OC)cc1 (stereo unspecified)	/	/	/	/	0.82
Cc1ccc(Cn2nnc3c(=O)n(CC(=O)NCc4ccc5c(c4)OCO5)cnc32)cc1	/	/	/	/	-0.053
CCOC(=O)c1c(C)n(C)c2ccc(OC(C)=O)cc12	/	/	/	/	0.65
CCN(CC)S(=O)(=O)c1ccc(Nc2nc3ccccc3n3nnnc23)cc1	0.8	63*	0.4	23	/
O=C(c1cc(-c2ccncc2)nc2ccccc12)N1CCN(c2ccc(N3CCOCC3)nn2)CC1	0.6	68*	0.3	38	/
OCCN(Cc1ccccc1)CC1CC2C=CC1C2 (stereo unspecified)	0.7	2	1	34	0.32
O=C(c1cc(-c2ccncc2)nc2ccccc12)N1CCN(c2ccccn2)CC1	0.6	85*	0.1	39	-2.1
COc1ccc(Cn2ccnc2)cc1Br	0.1	88*	0.1	92*	0.084
FC(F)(F)c1cccc(-c2ccc(-c3csnn3)o2)c1	0.4	23	0.8	56*	-0.018
O=C1/C(=C/c2ccccc2)Nc2ccccc21	0.9	28	0.7	7	/
CCn1c(SCC(=O)N2CCN(c3ccc(F)cc3)CC2)nc2ccccc2c1=O	0.4	59*	0.4	63*	0.93
COc1ccc2c(c1)[nH]c1c(=O)n(CCc3cnc[nH]3)cnc12	0.2	96*	0	85*	-0.08
COc1ccc(N(CC(=O)N2CCCC(C)C2)S(=O)(=O)c2c(C)nn(C)c2C)cc1 (stereo unspecified)	0.5	37	0.6	53*	0.12
CCOC(=O)C1=C(N)OC2=C(C(=O)CCC2)C1c1ccccc1OCC (stereo unspecified)	0.2	49	0.5	80*	-0.056
Cc1cc(Cl)c(S(=O)(=O)N2CCN(c3ccccc3)CC2)cc1OCC(N)=O	/	/	/	/	-0.53
Cc1occc1C(=O)NCCCCNC(=O)c1ccoc1C	1	3	1	1	-0.4
Cc1ccc(NC(=O)CCNS(=O)(=O)c2cccc3nonc23)cc1	0.6	26	0.7	41	0.36
CCOC(=O)c1ccc(NC(=O)N2CCN(c3ccccn3)CC2)cc1	1	-17	1.2	1	0.23
SMILES	CYP2C19 act	CYP2C9 inhib	CYP2C9 act	CYP2C19 inh	Cav32 inh
COc1ccc(CCN(Cc2nc3ccccc3c(=O)[nH]2)C(=O)c2ccco2)cc1	0.6	57*	0.4	44	-0.4
CSc1nc2ccc(S(=O)(=O)N(C)C)cc2s1	0.1	31	0.7	86*	0.25
C=C(C)COc1ccc(-c2[nH]ncc2-c2ccccc2)c(O)c1	0.6	83*	0.2	41	-0.83
COc1ccc(Cl)cc1NC(=O)c1ocnc1C	0.9	-164	2.6*	6	-0.39
O=C(COc1ccc(Cl)cc1)N1CCCC1	/	/	/	/	0.83
COc1ccc(Cl)cc1C(=O)NNC(=S)NC(=O)c1cc(-c2ccccc2)nc2ccccc12	0.5	10	0.9	47	/
